TGFb SMAD3 inh: TGF-b pathway inhibition. HepG2 CAGA-GFP TGF-b/SMAD3 reporter, GFP fluorescence, 18 h; TGF-beta stimulated, 500 pg/mL final. actives 1.2% (n = 410,000). Potency, µM (highest dose often 46.1 µM), for inactives: at the top dose activity, negative = inhibition, usual class: inhibitors; note: % is set by controls: 0 for no effect and ±100 for the full control effect; nearly all actives have a fitted effect of over 65% in size
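TGF-beta reporter screen: HEPG2 CAGA-GFP, 1% FBS, 500 pg/mL TGF-beta final, 18 h; per-cell GFP summed per well; curves fitted and categorized by class.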
HT1080-NT tox: kills 2HG-producing HT-1080-NT fibrosarcoma cells; HT-1080-NT fibrosarcoma viability, CellTiter-Glo ATP luminescence, 48 h; Potency, µM (titrated, usually from 46.1 µM), for the others: at the highest dose activity, negative = less viability, hits mostly cytotoxic; actives 1.6% (n = 360,000); AID 686970;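 note: NT is the 2HG producing partner of a matched IDH1 knockdown line; 0% = DMSO-treated cells and -100% = media-only wells without cells; nearly all actives have a fitted effect of over 55% in size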
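HT-1080-NT; 750 cells/well; 5% FBS RPMI; 48 h compound, 37 degrees C; CellTiter-Glo luminescence; curve fitting and curve-class assignment.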
S2 tox: viability counter-screen for ATXN expression inhibitors; S2 cells (HEK-293 line with an ATXN2-luciferase reporter) viability, CellTiter-Fluor protease fluorescence, 24 h; Potency, µM (highest dose often 56.7 µM), hits mostly cytotoxic; actives 0.49% (n = 400,000); note: nearly all actives have a fitted effect of over 40% in size
ATXN2 expr inh: inhibitors of ATXN2 expression | HEK-293 ATXN2-luciferase reporter, luminescence, 24 h | Potency, µM (highest dose often 57 µM), without a hit: top-dose activity change, negative = inhibition, most hits filed as inhibitors | actives 0.72% (n = 360,000) | AID 1745845; note: % is set by controls: 0 for no effect and ±100 for the full control effect; nearly all actives have a fitted effect of over 55% in size
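ATXN2-luciferase reporter cells (luciferase flanked by upstream and downstream ATXN2 gene portions) were treated 24 h at 37 °C with compounds at up to 57 uM. SteadyGlo luminescence gave expression; GF-AFC fluorescence gave viability.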
HepG2 viability: HepG2 cytotoxicity, counter-screen for TGF-b inhibitors; HepG2 CAGA-GFP viability, ATP luminescence, 18 h; Potency, µM (highest dose often 46.1 µM), for the others: at the highest dose activity change, negative = cytotoxicity, actives largely listed as cytotoxic; actives 0.76% (n = 410,000)
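CellTiter-Glo luminescence gave cytotoxicity after 18 hours at 37 degrees C. The cells were HepG2 CAGA-GFP in 1% FBS DMEM, stimulated with 500 pg/mL TGF-beta after compound addition. %Activity was normalised to no-cell wells (complete cell-killing) and DMSO (no toxicity), and curves were fitted and classified.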
HT1080 IDH1KD tx: HT-1080 IDH1 knockdown cell toxicity (counter line); HT-1080 IDH1 knockdown viability, ATP luminescence, 48 h; Potency, µM (top dose mostly 46.1 µM), for the others: at the top dose activity, negative = toxicity, hits mostly cytotoxic; actives 2% (n = 360,000);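 note: 0% = DMSO wells and -100% = cell-free medium wells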
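Assay cells: HT-1080 with IDH1 knockdown, 750 per well, RPMI/5% FBS. Exposure: 48 h at 37 °C following 2 h pre-incubation. Read: CellTiter-Glo luminescence; fitted concentration-response, curve class assigned.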
* = called active by the depositor; i = inactive; ? = inconclusive; . = no result given; ! = not active in a repeat; [ ] = another dose, or the depositor's remark. In the library only some 3.9% were active in any assay of this set; here they are far more common. Calls come from the whole dose curve; as a rule, active = well fitted curve in the direction sought with a large enough effect; inconclusive = small, poorly fitted or top-dose-only effect, or another doubt; inactive = no such curve, though single readings can be large; an effect the other way counts as inactive or inconclusive. Potency is the fitted concentration of half-maximal effect.

SMILES	TGFb SMAD3 inh	HT1080-NT tox	S2 tox	ATXN2 expr inh	HepG2 viability	HT1080 IDH1KD tx
COC(=O)c1ccccc1NC(=O)Cc1nc(-c2ccc(OC)cc2)no1	?	.	.	.	18µM*	.
O=C(NCC1CCCO1)c1ccc([N+](=O)[O-])o1 (stereo unspecified)	13µM*	?	?	0%	-30%	-28%
CCN(Cc1ccncc1)Cc1ccc2c(c1)CN(C(=O)c1ccccc1-n1cccn1)CCO2	.	.	i	.	.	.
C=C(C)C(=O)Oc1ccc(N=Nc2ccc(C)cc2)ccc1=O	?	?	32µM*	?	-32%	23µM*
CC(C)C[C@@H](N)[C@H](O)C(=O)N[C@H](C(=O)N[C@H](C(=O)N[C@@H](CC(=O)O)C(=O)O)C(C)C)C(C)C	.	.	.	-11%	.	.
Cc1ccc(SCC(c2ccccc2)N2CCN(CC(C)C)CCC2=O)cc1 (stereo unspecified)	-16%	.	.	.	-3%	.
CC1CN(CCCCOc2ccc(Cl)c3ccccc23)CC(C)O1 (stereo unspecified)	16µM*	21µM*	i	-33%	-59%	?
Cc1ccc(C2=NC(C(F)(F)F)(C(F)(F)F)c3c(n(-c4ccc(F)cc4)c(=O)[nH]c3=O)N2)cc1	?	-3%	i	-12%	-15%	-2%
O=C(N/N=C/c1ccc([N+](=O)[O-])o1)C1CCCC1	?	-23%	i	-32%	-72%	?
CSc1nnc(CCNC(=O)c2ccc(-c3cccc(F)c3)cc2)n1-c1ccc(F)cc1	.	.	i	.	.	.
COc1ccc(-n2nc(CCC(=O)N(C)O)cc2-c2ccc(Cl)cc2)cc1	.	.	i	?	.	.
N#CCc1ccc(OCCCN2CCC(C(O)(c3ccccc3)c3ccccc3)CC2)cc1	.	21µM*	?	0%	.	?
O=C(NC(=S)Nc1ccc(N2CCCCC2)cc1)c1cccs1	?	1.3µM*	i	50%	-22%	4µM*
COc1ccc(-c2nnc3c4ccccc4c(C)nn23)cc1S(=O)(=O)N1CCN(CCO)CC1	-20%	?	i	-13%	-33%	8.9µM*
Cc1oc(-c2cccc(NC(=O)C3CCCN(C)C3)c2)nc1CNC(=O)c1coc2c1C(=O)CCC2 (stereo unspecified)	.	.	i	.	.	.
COc1ccc(CC(N)c2csc(NC(=O)C(c3ccccc3)c3ccccc3)n2)cc1 (stereo unspecified)	?	?	?	?	11µM*	21µM*
Cc1oc2c(c1C(=O)O)C(=O)c1ccccc1C2=O	5µM*	3%	i	-12%	7.1µM*	-13%
O=C(c1cccc(Cn2cccn2)c1)N1CCC(n2c(C3CCCO3)nc3cc(C(F)(F)F)ccc32)CC1 (stereo unspecified)	.	.	i	.	.	.
CCN(CC)CCC(c1ccc2c(c1)OCO2)c1c(OC)cc(OC)c2c(C)cc(=O)oc12 (stereo unspecified)	-8%	.	.	.	-14%	.
COc1ccc(C(=O)NC(=S)Nc2cccc(S(=O)(=O)N3CCOCC3)c2)cc1	0%	15µM*	i	-28%	-24%	13µM*
Clc1ccc(C2=NNC(=NCc3ccc4c(c3)OCO4)SC2)cc1	16µM*	-2%	?	3%	-33%	10%
CN(C)Cc1cc2ccccc2c2c1COC2	1%	-1%	i	-7%	-18%	-6%
CCCOc1ccc(/C=C/C(=O)Nc2ccc([N+](=O)[O-])cc2)cc1	0%	13µM*	?	?	-10%	-4%
CCOC(=O)Cc1c(C)nc2c(-c3ccc(Cl)cc3)c(C)[nH]n2c1=O	?	13µM*	i	?	-9%	10µM*
CC(C)(C)OC(=O)NS(=O)(=O)NCc1ccco1	-26%	.	.	.	7%	.
SMILES	TGFb SMAD3 inh	HT1080-NT tox	S2 tox	ATXN2 expr inh	HepG2 viability	HT1080 IDH1KD tx
COc1cc(-c2nc3ccccn3c2Nc2ccccc2C)ccc1O	31%	.	?	-20%	-34%	.
COc1cc(CNCCN2CCOCC2)ccc1OCc1cccc(Cl)c1	67%	?	i	0%	-23%	?
CC1(C)O[C@@H]2C[C@H]3[C@@H]4CCC5=CC(=O)C=C[C@]5(C)[C@@H]4[C@@H](O)C[C@]3(C)[C@]2(C(=O)CO)O1	.	.	i	-2%	.	.
CCOc1cc2ncc(C#N)c(Nc3ccc(F)c(Cl)c3)c2cc1NC(=O)C=CCN(C)C	.	.	.	22µM*	.	.
CCCc1cc(=O)[nH]c2nnc(SCC(=O)Nc3ccc(OC)cc3)n12	?	.	.	.	-21%	.
CCN1C(C(=O)c2ccccc2)=C(OC(=O)C(C)C)c2ccccc2S1(=O)=O	11µM*	.	i	-29%	-38%	.
COc1cc(C(C)C)c(Oc2cnc(NC(CO)CO)nc2N)cc1I	.	.	.	24µM*	.	.
CCc1ccc(NC(=O)CSc2nnc(-c3ccc(N)cc3)n2C)cc1	1%	.	.	.	-1%	.
CCn1c(-c2ccccc2F)nc2cc(NC(C)=O)cc(C(=O)N3CCCC3c3nccs3)c21 (stereo unspecified)	.	.	i	.	.	.
NCCCn1c(C(=O)c2ccc(Cl)cc2)c2ccc([N+](=O)[O-])cc2[n+]1[O-]	10µM*	-23%	?	?	-32%	-29%
Cc1ccc(-c2nc(N/N=C/c3ccccc3[N+](=O)[O-])c3ccccc3n2)cc1	-1%	?	?	?	-3%	4.5µM*
Cc1ccc(-c2cc(C(F)F)n3ncc(C(=O)N4CCc5ccccc54)c3n2)cc1	?	2.9µM*	?	.	7%	2.3µM*
S=C(NCc1ccc(Cl)cc1)NCc1ccccn1	7%	6%	i	-2%	-21%	3%
COc1ccc(C(=O)c2cc([N+](=O)[O-])ccc2N2CCN(C)CC2)cc1	2%	2.6µM*	i	-23%	-12%	5.2µM*
Cn1c(=O)c(Cc2ccccc2)c(O)c2ccccc21	2%	0%[9.24 µM]	i	-4%	-4%	-13%
O=C(N/N=C/c1ccc([N+](=O)[O-])o1)c1ccc(O)cc1	?	5.8µM*	?	11µM*!	-95%	6.5µM*
Cc1ccc2c(c1)c1c(c(=O)n(-c3cccc(Cl)c3)c(=O)n1CC(=O)NCCC1=CCCCC1)n2C	-5%	.	i	8%	-32%	.
CSc1nc(C(=O)NCc2nc(-c3cccc(NC(=O)c4ccc(C)s4)c3)oc2C)cs1	.	.	i	.	.	.
Cc1ccnc(NS(=O)(=O)c2ccc(NC(=O)c3ccc([N+](=O)[O-])s3)cc2)n1	?	?	i	?	11µM*	?
